Experimental data taken from the supplement of paper PMC11732987, “Enantioselective OTUD7B fragment discovery through chemoproteomics screening and high-throughput optimisation” (Communications Chemistry, 2025).

Tests used:
Assay in all cases: log2 ratio of Biotin-Ahx-Ub-VS probe labelling (fragment/DMSO); higher = less target engagement (more negative = stronger competition), active = hit call of the paper (q ≤ 0.05, log2 ratio ≤ -1)
Details in all cases: compound concentration: 200 uM; treatment time: 3 h
USP42 = biological target: T1, USP42 (UniProt Q9H9J4)
T1 sequence (whole entry): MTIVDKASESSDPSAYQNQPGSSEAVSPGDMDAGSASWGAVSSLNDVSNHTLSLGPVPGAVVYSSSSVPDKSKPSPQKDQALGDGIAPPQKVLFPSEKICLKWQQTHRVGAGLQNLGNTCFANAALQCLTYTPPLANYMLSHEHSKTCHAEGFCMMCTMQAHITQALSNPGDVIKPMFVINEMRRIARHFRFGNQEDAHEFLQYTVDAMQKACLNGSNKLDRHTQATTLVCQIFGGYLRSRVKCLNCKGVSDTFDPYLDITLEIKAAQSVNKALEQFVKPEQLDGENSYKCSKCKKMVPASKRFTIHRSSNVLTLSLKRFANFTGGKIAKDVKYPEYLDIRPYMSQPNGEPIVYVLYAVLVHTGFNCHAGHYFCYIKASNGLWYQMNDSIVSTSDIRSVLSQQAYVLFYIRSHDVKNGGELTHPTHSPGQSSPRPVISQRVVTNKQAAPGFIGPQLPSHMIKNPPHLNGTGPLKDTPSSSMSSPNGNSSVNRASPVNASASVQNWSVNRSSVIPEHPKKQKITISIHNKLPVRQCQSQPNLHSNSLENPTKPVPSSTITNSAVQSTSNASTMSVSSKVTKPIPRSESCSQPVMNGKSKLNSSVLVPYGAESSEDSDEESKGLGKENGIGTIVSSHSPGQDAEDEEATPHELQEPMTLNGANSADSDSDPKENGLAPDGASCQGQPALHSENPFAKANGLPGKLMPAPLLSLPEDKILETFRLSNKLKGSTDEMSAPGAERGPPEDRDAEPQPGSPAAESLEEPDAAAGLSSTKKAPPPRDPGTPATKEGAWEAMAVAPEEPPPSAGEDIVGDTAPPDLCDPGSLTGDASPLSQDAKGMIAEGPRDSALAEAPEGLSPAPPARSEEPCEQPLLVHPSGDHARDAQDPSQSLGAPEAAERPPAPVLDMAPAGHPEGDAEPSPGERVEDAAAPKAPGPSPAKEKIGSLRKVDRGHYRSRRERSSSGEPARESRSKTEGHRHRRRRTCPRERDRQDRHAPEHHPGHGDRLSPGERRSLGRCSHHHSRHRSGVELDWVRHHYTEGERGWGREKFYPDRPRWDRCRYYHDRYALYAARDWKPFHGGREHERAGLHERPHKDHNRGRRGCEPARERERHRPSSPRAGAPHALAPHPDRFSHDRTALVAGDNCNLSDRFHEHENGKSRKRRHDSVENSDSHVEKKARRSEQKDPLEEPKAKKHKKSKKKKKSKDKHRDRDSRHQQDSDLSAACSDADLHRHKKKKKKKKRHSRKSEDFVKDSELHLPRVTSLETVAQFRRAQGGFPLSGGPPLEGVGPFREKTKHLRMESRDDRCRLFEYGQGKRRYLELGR
How it was run: (§1)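 Fragment (200 µM) or vehicle was incubated for 3 h with triplicate HEK293T lysate samples of 495 µg, which were then treated with Biotin-Ahx-Ub-VS at 0.5 µM final for 1 h. Labelled DUBs were enriched on NeutrAvidin, digested with LysC and trypsin, and analysed by diaPASEF LC-MS/MS. Values are average log2 fragment/vehicle ratios from an unpaired t-test on global-median-normalised Spectronaut label-free quantities, using proteins with ≥2 unique peptides.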

USP46 = USP46 (UniProt P62068)
Chain of USP46 (P62068 whole entry): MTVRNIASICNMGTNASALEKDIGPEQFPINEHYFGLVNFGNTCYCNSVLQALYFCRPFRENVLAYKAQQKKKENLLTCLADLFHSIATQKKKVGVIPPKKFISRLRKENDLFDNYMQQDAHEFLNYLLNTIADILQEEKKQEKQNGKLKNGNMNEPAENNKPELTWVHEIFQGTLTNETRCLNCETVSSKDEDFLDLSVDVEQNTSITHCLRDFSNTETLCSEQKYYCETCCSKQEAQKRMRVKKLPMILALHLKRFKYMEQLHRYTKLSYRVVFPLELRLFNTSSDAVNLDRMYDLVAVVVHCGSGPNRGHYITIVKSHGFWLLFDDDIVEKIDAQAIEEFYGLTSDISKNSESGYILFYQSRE
How it was run: as §1

USP47 = biological target: T2, USP47 (UniProt Q96K76)
T2 sequence (whole entry): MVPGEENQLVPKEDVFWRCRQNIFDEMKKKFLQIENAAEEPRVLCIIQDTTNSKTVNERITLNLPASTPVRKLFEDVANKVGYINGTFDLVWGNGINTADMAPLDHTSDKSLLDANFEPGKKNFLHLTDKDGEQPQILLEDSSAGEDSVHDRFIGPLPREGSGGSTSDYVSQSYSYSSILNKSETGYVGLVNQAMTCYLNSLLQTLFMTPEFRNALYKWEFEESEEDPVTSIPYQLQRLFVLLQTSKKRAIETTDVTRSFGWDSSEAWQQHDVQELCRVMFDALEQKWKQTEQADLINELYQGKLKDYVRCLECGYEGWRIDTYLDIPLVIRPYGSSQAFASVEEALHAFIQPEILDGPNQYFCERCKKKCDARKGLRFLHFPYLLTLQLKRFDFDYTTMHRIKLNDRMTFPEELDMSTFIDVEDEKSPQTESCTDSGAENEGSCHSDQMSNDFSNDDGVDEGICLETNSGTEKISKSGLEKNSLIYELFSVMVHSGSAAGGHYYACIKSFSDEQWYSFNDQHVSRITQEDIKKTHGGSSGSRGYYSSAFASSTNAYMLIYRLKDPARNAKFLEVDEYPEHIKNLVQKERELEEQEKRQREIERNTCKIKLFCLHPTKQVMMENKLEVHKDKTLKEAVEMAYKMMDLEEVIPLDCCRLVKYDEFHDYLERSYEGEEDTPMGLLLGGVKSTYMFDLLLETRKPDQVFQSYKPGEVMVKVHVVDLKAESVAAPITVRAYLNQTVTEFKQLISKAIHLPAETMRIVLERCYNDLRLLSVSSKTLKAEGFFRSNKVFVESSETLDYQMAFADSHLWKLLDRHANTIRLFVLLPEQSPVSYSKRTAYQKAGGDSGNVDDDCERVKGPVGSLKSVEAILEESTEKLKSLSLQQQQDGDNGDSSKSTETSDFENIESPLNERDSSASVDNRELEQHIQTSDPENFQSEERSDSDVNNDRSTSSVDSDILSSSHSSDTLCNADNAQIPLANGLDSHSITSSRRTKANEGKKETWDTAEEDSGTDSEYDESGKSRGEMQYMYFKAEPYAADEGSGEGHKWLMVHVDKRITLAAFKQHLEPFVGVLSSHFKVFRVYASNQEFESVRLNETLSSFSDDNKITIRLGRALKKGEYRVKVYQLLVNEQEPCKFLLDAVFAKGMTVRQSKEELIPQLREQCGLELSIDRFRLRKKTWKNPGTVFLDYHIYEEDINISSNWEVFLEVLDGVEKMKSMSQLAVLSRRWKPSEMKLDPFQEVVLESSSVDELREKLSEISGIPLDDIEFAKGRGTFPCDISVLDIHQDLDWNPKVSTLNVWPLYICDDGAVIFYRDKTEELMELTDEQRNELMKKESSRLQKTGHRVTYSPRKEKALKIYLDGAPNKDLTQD
How it was run: as §1

USP48 = biological target: T3, USP48 (UniProt Q86UV5)
T3 sequence (whole entry): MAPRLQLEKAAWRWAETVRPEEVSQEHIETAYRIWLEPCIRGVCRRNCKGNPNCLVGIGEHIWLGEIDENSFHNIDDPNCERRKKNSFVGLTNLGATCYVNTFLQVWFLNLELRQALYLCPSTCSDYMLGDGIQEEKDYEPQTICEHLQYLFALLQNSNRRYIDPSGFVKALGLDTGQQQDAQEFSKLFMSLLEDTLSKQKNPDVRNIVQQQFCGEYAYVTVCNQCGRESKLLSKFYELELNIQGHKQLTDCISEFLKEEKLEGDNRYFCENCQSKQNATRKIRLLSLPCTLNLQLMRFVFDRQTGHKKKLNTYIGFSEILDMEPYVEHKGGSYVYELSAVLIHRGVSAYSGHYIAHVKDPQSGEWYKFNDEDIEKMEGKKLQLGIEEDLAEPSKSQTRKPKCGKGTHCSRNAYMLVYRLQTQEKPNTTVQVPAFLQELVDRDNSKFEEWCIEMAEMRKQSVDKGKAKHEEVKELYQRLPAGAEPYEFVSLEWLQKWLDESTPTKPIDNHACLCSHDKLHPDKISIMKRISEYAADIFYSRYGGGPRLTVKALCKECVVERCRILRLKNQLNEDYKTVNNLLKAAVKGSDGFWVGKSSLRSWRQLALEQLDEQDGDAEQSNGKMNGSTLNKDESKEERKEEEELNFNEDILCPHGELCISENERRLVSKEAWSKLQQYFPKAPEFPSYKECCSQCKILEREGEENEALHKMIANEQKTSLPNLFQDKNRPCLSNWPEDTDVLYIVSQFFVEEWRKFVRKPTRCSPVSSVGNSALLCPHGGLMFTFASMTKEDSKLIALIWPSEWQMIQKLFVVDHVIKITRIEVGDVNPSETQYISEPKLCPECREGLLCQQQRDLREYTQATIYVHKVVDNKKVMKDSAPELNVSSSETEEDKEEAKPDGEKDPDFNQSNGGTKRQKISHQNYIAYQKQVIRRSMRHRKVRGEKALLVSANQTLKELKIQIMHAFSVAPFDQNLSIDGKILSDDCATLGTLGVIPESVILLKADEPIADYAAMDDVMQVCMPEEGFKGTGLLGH
How it was run: as §1

USP5 = biological target: T4, USP5 (UniProt P45974)
T4 sequence (whole entry): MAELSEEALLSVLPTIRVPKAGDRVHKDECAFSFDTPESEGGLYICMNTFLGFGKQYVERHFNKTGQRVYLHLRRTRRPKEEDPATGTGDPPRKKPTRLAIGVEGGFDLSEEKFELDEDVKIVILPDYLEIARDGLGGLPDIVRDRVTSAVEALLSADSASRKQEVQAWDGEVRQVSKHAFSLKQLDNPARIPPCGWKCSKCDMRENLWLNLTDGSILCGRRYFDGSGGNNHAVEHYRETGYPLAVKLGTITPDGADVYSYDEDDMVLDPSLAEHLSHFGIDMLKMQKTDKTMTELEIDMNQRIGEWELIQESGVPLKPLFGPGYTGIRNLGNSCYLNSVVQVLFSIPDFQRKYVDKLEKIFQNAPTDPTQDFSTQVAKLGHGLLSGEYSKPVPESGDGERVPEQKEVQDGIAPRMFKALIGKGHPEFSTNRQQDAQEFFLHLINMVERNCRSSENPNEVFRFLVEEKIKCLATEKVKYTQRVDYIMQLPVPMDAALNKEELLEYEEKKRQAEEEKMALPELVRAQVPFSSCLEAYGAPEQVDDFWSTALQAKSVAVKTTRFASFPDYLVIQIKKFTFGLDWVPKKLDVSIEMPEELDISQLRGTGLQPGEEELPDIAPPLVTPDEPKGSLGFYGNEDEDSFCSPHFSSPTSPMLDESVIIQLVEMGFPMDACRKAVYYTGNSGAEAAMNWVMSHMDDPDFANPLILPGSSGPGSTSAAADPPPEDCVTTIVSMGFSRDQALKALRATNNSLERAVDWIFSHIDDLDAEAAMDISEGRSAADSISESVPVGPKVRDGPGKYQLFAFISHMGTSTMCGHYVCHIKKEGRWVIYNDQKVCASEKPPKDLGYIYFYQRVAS
How it was run: as §1

USP54 = USP54 (UniProt Q70EL1)
Chain of USP54 (Q70EL1 whole entry): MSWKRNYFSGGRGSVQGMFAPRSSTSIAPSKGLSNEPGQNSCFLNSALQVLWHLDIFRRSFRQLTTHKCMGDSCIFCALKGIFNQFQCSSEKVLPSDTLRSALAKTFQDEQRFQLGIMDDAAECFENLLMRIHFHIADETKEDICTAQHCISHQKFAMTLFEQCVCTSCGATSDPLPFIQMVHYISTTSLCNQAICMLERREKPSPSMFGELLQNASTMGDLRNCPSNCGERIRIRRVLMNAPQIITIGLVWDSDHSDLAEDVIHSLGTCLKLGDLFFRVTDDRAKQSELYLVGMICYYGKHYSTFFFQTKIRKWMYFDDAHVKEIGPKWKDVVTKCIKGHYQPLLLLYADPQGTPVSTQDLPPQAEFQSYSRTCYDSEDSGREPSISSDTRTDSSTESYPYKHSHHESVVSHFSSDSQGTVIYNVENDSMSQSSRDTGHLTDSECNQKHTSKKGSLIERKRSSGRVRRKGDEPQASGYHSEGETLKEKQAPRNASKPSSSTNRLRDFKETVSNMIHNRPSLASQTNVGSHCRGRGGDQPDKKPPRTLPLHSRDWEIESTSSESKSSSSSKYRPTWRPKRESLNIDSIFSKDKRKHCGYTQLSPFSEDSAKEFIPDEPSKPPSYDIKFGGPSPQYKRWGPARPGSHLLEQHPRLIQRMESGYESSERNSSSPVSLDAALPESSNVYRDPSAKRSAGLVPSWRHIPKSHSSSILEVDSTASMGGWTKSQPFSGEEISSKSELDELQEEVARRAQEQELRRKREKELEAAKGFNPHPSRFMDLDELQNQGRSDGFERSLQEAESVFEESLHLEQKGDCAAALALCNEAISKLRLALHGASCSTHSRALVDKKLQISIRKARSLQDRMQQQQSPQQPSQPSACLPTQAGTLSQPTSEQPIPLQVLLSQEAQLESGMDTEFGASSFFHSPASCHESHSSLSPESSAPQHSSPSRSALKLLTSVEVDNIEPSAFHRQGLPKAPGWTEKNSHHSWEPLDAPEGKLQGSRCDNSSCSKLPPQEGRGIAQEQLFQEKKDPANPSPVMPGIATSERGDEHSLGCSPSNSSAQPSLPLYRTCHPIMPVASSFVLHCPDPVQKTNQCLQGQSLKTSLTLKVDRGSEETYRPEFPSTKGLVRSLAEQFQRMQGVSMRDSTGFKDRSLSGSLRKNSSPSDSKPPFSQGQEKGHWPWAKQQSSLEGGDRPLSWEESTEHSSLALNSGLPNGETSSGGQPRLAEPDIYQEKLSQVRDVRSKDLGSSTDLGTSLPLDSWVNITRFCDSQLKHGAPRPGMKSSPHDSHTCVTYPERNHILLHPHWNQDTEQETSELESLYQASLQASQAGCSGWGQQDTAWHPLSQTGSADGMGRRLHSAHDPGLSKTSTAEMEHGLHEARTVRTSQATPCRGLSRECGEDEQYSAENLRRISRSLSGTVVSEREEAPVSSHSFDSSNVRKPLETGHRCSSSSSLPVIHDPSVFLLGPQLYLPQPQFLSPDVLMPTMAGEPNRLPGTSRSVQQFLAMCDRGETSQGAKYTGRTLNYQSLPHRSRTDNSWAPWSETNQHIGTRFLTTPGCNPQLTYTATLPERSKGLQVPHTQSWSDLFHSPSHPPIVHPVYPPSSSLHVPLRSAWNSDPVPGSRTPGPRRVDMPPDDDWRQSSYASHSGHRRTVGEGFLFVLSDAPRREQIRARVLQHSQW
How it was run: as §1

USP7 = USP7 (UniProt Q93009)
Chain of USP7 (Q93009 whole entry, looked up): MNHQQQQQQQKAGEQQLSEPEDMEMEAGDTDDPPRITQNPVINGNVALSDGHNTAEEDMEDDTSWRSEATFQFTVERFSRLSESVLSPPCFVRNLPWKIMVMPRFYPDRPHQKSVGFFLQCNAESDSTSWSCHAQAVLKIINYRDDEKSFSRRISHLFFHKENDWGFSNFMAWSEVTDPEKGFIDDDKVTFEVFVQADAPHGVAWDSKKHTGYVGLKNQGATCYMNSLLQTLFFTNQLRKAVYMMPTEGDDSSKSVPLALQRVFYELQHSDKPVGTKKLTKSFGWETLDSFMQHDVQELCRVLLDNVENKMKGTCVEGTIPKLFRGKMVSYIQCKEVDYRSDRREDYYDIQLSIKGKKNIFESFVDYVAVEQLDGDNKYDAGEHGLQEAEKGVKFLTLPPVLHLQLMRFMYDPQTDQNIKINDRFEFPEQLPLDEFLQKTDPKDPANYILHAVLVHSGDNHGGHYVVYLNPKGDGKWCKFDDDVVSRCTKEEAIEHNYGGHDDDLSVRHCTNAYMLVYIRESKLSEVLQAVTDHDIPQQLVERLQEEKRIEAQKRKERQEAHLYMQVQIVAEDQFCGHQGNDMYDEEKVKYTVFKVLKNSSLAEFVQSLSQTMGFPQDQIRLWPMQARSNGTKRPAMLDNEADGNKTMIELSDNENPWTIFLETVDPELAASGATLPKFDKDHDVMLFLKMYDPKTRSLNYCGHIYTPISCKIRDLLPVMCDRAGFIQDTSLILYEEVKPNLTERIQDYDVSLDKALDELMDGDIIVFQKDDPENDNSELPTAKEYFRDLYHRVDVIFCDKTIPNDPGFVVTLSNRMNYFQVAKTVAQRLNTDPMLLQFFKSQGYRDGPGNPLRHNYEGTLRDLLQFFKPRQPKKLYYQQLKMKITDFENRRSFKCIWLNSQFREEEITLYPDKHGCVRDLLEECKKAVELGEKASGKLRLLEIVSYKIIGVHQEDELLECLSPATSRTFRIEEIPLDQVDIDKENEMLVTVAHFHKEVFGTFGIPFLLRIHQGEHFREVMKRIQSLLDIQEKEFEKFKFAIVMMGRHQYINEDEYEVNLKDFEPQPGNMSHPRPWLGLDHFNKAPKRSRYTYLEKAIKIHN
How it was run: as §1

USP8 = biological target: T5, USP8 (UniProt P40818)
T5 sequence (whole entry): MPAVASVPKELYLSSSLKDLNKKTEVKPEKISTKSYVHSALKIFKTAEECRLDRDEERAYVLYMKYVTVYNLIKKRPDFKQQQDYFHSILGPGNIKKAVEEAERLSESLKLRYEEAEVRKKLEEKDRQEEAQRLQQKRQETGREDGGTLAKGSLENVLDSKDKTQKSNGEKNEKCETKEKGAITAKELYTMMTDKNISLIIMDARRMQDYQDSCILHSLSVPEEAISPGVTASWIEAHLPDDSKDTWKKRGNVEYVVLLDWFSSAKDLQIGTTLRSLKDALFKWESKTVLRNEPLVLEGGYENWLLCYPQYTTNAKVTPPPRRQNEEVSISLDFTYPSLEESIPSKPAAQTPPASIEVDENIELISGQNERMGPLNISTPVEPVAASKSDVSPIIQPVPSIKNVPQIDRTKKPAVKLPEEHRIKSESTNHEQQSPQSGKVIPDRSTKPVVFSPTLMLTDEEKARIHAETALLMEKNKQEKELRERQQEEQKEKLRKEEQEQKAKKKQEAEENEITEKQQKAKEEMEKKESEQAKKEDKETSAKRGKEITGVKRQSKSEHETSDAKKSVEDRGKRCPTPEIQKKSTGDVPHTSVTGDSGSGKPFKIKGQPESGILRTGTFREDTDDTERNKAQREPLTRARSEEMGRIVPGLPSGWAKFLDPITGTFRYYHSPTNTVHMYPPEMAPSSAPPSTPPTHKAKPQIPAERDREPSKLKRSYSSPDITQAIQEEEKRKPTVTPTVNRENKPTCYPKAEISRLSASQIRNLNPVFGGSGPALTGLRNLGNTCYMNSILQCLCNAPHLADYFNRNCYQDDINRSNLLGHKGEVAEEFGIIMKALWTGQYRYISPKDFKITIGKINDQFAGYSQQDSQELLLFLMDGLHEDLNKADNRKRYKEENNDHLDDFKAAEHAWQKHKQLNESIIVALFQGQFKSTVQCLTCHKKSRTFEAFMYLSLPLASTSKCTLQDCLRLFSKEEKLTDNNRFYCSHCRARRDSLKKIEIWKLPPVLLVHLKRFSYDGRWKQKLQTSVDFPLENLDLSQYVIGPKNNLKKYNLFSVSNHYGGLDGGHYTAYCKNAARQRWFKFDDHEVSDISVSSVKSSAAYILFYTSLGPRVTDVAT
How it was run: as §1

Measured: log2 ratio of Biotin-Ahx-Ub-VS probe labelling

Cc1ncsc1CCNC(=O)CCl
inactive: USP42 0.0552 | USP46 0.359 | USP47 0.687 | USP48 0.00776 | USP5 0.325 | USP54 0.227 | USP7 0.0797 | USP8 0.298
